# According to PubChem BioAssay AID1159580 (chemical genetic matrix, 2015):
# About 2,000 (36%) of roughly 5,500 compounds were called active. Inconclusive results (about 18%) are left out. The list shows a part of the results. Values without a mark were called inactive. Rule as the data show it: active = normalized growth mostly below about 0.91 (no sharp cut-off); inconclusive = no clear call, values can overlap the other calls; inactive = mostly above about 0.92.
# Assay: chemical genetic growth profiling, strain panel (AID 1159580);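 also: tested at 20 µM; growth read once vehicle control cultures reached saturation at 30 °C; 1 = growth at the plate median or of vehicle wells; lower values mean less growth of the strain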
# Details: growth OD
structure (smiles),measurement,setting,value
O=C(O)CN(CC(=O)O)Cc1cc2c(-c3ccccc3C(=O)O)c3cc(CN(CC(=O)O)CC(=O)O)c(=O)cc-3oc2cc1O,normalized growth,"S. cerevisiae deletion strains, locus YJR043C, strain POL32, hits give low values",1.01
same,normalized growth,"S. cerevisiae deletion strains, locus YJR075W, strain HOC1, hits give low values",1.03
same,normalized growth,"S. cerevisiae deletion strains, locus YKL009W, strain mrt4, hits give low values",1.02
same,normalized growth,"S. cerevisiae deletion strains, locus YKL068W, hits give low values",1.01
same,normalized growth,"S. cerevisiae deletion strains, locus YKL085W, strain MDH1 (second series), hits give low values",1.01
same,normalized growth,"S. cerevisiae deletion strains, locus YKL085W, strain MDH1, hits give low values",1.01
same,normalized growth,"S. cerevisiae deletion strains, locus YKL160W, strain elf1, hits give low values",0.96
same,normalized growth,"S. cerevisiae deletion strains, locus YKL190W, strain CNB1, hits give low values",1.01
same,normalized growth,"S. cerevisiae deletion strains, locus YKR001C, strain vps1, hits give low values",1.02
same,normalized growth,"S. cerevisiae deletion strains, locus YKR026C, strain gcn3, hits give low values",0.986
same,normalized growth,"S. cerevisiae deletion strains, locus YKR091W, strain srl3, hits give low values",0.965
same,normalized growth,"S. cerevisiae deletion strains, locus YLL001W, strain dnm1, hits give low values",0.984
same,normalized growth,"S. cerevisiae deletion strains, locus YLL026W, hits give low values",0.987
same,normalized growth,"S. cerevisiae deletion strains, locus YLL041C, strain sdh2, hits give low values",0.974
same,normalized growth,"S. cerevisiae deletion strains, locus YLR027C, strain aat2, hits give low values",0.969
same,normalized growth,"S. cerevisiae deletion strains, locus YLR039C, strain RIC1, hits give low values",1.05
same,normalized growth,"S. cerevisiae deletion strains, locus YLR058C, strain SHM2, hits give low values",1
same,normalized growth,"S. cerevisiae deletion strains, locus YLR102C, strain apc9, hits give low values",1.03
same,normalized growth,"S. cerevisiae deletion strains, locus YLR221C, strain rsa3, hits give low values",0.984
same,normalized growth,"S. cerevisiae deletion strains, locus YLR258W, strain gsy2, hits give low values",0.967
same,normalized growth,"S. cerevisiae deletion strains, locus YLR262C, strain YPT6 (second series), hits give low values",0.817 (active)
same,normalized growth,"S. cerevisiae deletion strains, locus YLR262C, strain YPT6, hits give low values",1.06
same,normalized growth,"S. cerevisiae deletion strains, locus YLR268W, strain sec22, hits give low values",1.01
same,normalized growth,"S. cerevisiae deletion strains, locus YLR320W, strain mms22, hits give low values",0.973
same,normalized growth,"S. cerevisiae deletion strains, locus YLR330W, strain CHS5, hits give low values",1.01
same,normalized growth,"S. cerevisiae deletion strains, locus YLR342W, strain FKS1 (second series), hits give low values",1
same,normalized growth,"S. cerevisiae deletion strains, locus YLR342W, strain FKS1, hits give low values",0.964
same,normalized growth,"S. cerevisiae deletion strains, locus YLR357W, strain rsc2, hits give low values",0.896
same,normalized growth,"S. cerevisiae deletion strains, locus YLR370C, strain arc18, hits give low values",0.964
same,normalized growth,"S. cerevisiae deletion strains, locus YLR371W, strain rom2, hits give low values",1.02
same,normalized growth,"S. cerevisiae deletion strains, locus YLR384C, strain iki3, hits give low values",0.973
same,normalized growth,"S. cerevisiae deletion strains, locus YLR418C, strain cdc73, hits give low values",1.03
same,normalized growth,"S. cerevisiae deletion strains, locus YML016C, strain PPZ1, hits give low values",1.01
same,normalized growth,"S. cerevisiae deletion strains, locus YML032C, strain rad52, hits give low values",1.03
same,normalized growth,"S. cerevisiae deletion strains, locus YML120C, strain ndi1, hits give low values",0.968
same,normalized growth,"S. cerevisiae deletion strains, locus YML124C, strain tub3, hits give low values",1.02
same,normalized growth,"S. cerevisiae deletion strains, locus YMR058W, strain fet3, hits give low values",0.466 (active)
same,normalized growth,"S. cerevisiae deletion strains, locus YMR078C, strain ctf18, hits give low values",1.03
same,normalized growth,"S. cerevisiae deletion strains, locus YMR125W, strain sto1, hits give low values",1.01
same,normalized growth,"S. cerevisiae deletion strains, locus YMR129W, hits give low values",0.964
same,normalized growth,"S. cerevisiae deletion strains, locus YMR205C, strain PFK2, hits give low values",0.989
same,normalized growth,"S. cerevisiae deletion strains, locus YMR223W, strain ubp8, hits give low values",1
same,normalized growth,"S. cerevisiae deletion strains, locus YMR231W, strain pep5, hits give low values",0.942
same,normalized growth,"S. cerevisiae deletion strains, locus YMR263W, strain SAP30, hits give low values",1.02
same,normalized growth,"S. cerevisiae deletion strains, locus YMR307W, strain GAS1, hits give low values",0.947
same,normalized growth,"S. cerevisiae deletion strains, locus YNL067W, strain RPL9B, hits give low values",1.03
same,normalized growth,"S. cerevisiae deletion strains, locus YNL071W, strain lat1, hits give low values",0.973
same,normalized growth,"S. cerevisiae deletion strains, locus YNL128W, strain TEP1, hits give low values",0.96
same,normalized growth,"S. cerevisiae deletion strains, locus YNL153C, strain GIM3, hits give low values",0.998
same,normalized growth,"S. cerevisiae deletion strains, locus YNL209W, strain ssb2, hits give low values",0.911 (active)
same,normalized growth,"S. cerevisiae deletion strains, locus YNL233W, strain BNI4, hits give low values",0.994
same,normalized growth,"S. cerevisiae deletion strains, locus YNL248C, strain rpa49, hits give low values",1.02
same,normalized growth,"S. cerevisiae deletion strains, locus YNL250W, strain rad50, hits give low values",1.01
same,normalized growth,"S. cerevisiae deletion strains, locus YNL271C, strain bni1, hits give low values",1.01
same,normalized growth,"S. cerevisiae deletion strains, locus YNL298W, strain CLA4, hits give low values",1.04
same,normalized growth,"S. cerevisiae deletion strains, locus YNL307C, strain MCK1, hits give low values",1.03
same,normalized growth,"S. cerevisiae deletion strains, locus YNL322C, strain KRE1 (second series), hits give low values",0.967
same,normalized growth,"S. cerevisiae deletion strains, locus YNL322C, strain KRE1, hits give low values",1.01
same,normalized growth,"S. cerevisiae deletion strains, locus YNR049C, strain mso1, hits give low values",0.956
same,normalized growth,"S. cerevisiae deletion strains, locus YNR052C, strain pop2, hits give low values",1.02
same,normalized growth,"S. cerevisiae deletion strains, locus YOL006C, strain TOP1, hits give low values",1
same,normalized growth,"S. cerevisiae deletion strains, locus YOL012C, strain htz1",1.12
same,normalized growth,"S. cerevisiae deletion strains, locus YOL147C, strain pex11, hits give low values",1.02
same,normalized growth,"S. cerevisiae deletion strains, locus YOR001W, strain rrp6, hits give low values",0.939
same,normalized growth,"S. cerevisiae deletion strains, locus YOR061W, strain CKA2, hits give low values",1
same,normalized growth,"S. cerevisiae deletion strains, locus YOR069W, strain VPS5, hits give low values",1.01
same,normalized growth,"S. cerevisiae deletion strains, locus YOR070C, strain gyp1, hits give low values",0.986
same,normalized growth,"S. cerevisiae deletion strains, locus YOR080W, strain dia2, hits give low values",0.947
same,normalized growth,"S. cerevisiae deletion strains, locus YOR083W, strain WHI5, hits give low values",0.958
same,normalized growth,"S. cerevisiae deletion strains, locus YOR106W, strain vam3, hits give low values",0.773 (active)
same,normalized growth,"S. cerevisiae deletion strains, locus YOR136W, strain idh2, hits give low values",1.02
same,normalized growth,"S. cerevisiae deletion strains, locus YOR144C, strain elg1, hits give low values",1.02
same,normalized growth,"S. cerevisiae deletion strains, locus YOR184W, strain ser1, hits give low values",1.03
same,normalized growth,"S. cerevisiae deletion strains, locus YOR265W, strain rbl2, hits give low values",0.984
same,normalized growth,"S. cerevisiae deletion strains, locus YOR270C, strain vph1, hits give low values",0.764 (active)
same,normalized growth,"S. cerevisiae deletion strains, locus YOR290C, strain snf2, hits give low values",0.904
same,normalized growth,"S. cerevisiae deletion strains, locus YOR316C, strain cot1, hits give low values",1.02
same,normalized growth,"S. cerevisiae deletion strains, locus YPL051W, strain arl3, hits give low values",0.867 (active)
same,normalized growth,"S. cerevisiae deletion strains, locus YPL055C, strain LGE1, hits give low values",0.974
same,normalized growth,"S. cerevisiae deletion strains, locus YPL078C, strain atp4, hits give low values",0.939
same,normalized growth,"S. cerevisiae deletion strains, locus YPL106C, strain sse1, hits give low values",0.87
same,normalized growth,"S. cerevisiae deletion strains, locus YPL240C, strain hsp82, hits give low values",0.971
same,normalized growth,"S. cerevisiae deletion strains, locus YPL241C, strain CIN2, hits give low values",0.987
same,normalized growth,"S. cerevisiae deletion strains, locus YPR119W, strain clb2, hits give low values",1.02
same,normalized growth,"S. cerevisiae deletion strains, locus YPR141C, strain kar3, hits give low values",1.02
same,normalized growth,"S. cerevisiae deletion strains, locus YPR163C, strain tif3, hits give low values",1.01
same,normalized growth,"S. cerevisiae deletion strains, locus YPR167C, strain met16, hits give low values",1.03
same,normalized growth,"S. cerevisiae deletion strains, strain wtn01, hits give low values",1.01
same,normalized growth,"S. cerevisiae strains, strain wild type, hits give low values",0.999
